This is an account of results in PubChem BioAssay (EPA / NIEHS).

One may read the AC50 as the concentration giving half of the maximal activity seen.

Active and inactive are the calls of the source. How the source made its calls: active means hit-call score of the fitted dose curve at least 0.9, where 1 is the maximum; inactive means score below 0.9.

Read-out in the assay: CYP2C8 (gene 1558)
Put plainly: LTEA_HepaRG_CYP2C8: Life Technologies and Expression Analysis (LTEA) Assay for CYP2C8 using HepaRG (AID 2283483). The following applies: mRNA level, 48 h; actives raise or lower the signal. As for the experimental part: LTEA_HepaRG is a cell based, multiplexed-readout assay that uses HepaRG, a human liver cell line, with measurements taken at 48 hours after chemical dosing on a 96-well plate.LTEA_HepaRG_CYP2C8 is one of 102 assay component(s) measured in the LTEA HepaRG cell culture assay. It is a marker of NR mediated metabolism.Data from the assay component LTEA_HepaRG_CYP2C8 was analyzed into 1 endpoint. This assay endpoint, LTEA_HepaRG_CYP2C8, was analyzed with bidirectional fitting relative to DMSO as the negative control and baseline of activity. Using a type of inducible reporter, measures of mRNA induction for gain or loss-of-signal activity can be used to understand regulation of transcription factor activity. To generalize the intended target to other relatable targets, this assay endpoint is annotated to the cyp intended target family, where the subfamily is xenobiotic metabolism.
A total of 1060 chemcials from the ToxCast library were tested in eight-point concentration-response experiments. Cell culture and cytotoxicity assays were conducted at Thermo Fisher Scientific's Custom Services facility (Madison, WI). A single lot of human HepaRG cells (Thermo Fisher Scientific, Frederick, MD) was used for the cell culture experiments. 96-well format collagen type I coated plates of human HepaRG cells were prepared using established methods. Briefly, cryopreserved HepaRG cells were thawed, plated at a density of approximately 100,000 cells/well in HepaRG Thaw, Plate, and General Purpose media (HPRG770, Thermo Fisher Scientific), and incubated for 48 hours. 0.5% DMSO was selected as vehicle control to balance the requisite need of DMSO in HepaRG cultures to maintain differentiation (for example, baseline metabolism, proportions of hepatocytes vs. cholangiocytes), while enabling further hepatic receptor pathway activation (for example, PXR and CAR) in response to chemical exposure. 48 hours after plating, the culture medium was replaced with HepaRG Serum-Free Incudtion Media. Cells were exposed to each test chemical in duplicate and maintained in CO2 incubators for another 48 hours. Chemical plates were thawed to room temperature and 200x concentrations of treatment groups were prepared. 8-point conentration-reponse curves were made with the highest exposure at 100 uM, followed by half-log dilutions, all in 0.5% DMSO. Each test plate contained variouse controls, induction positive controls (1mM phenobarbital), cytotoxicity positive controls ([…] aflatoxin B1), vehicle controls (0.5% DMSO), and total lysis controls (0.5% DMSO). Cell morphology images were taken using an Essen IncuCyte FLR automated microscope, with six 96-well plates imaged in about 24 minutes. Images were captured and exported and JPEG files. Spent culture media was transfered to black-well plates for the LDH assay, and remaining media was sorted at -80 C for later use. Cells were treated with RLT buffer and frozen until shipped for gene expression analysis. Total RNA was isolated from the cell suspension in 75 uL of Buffer RLT (Qiagen, Germantown, MD 20874) by Quintiles/Expression Analysis (Durham, NC) using a custom isolation procedure. Total RNA from each plate well was transferred to a preamplification plate. Fluidigm's 96.96 Dynamic ArrayTM (Fluidigm, Amsterdam, the Netherlands) technology was used for gene expression analyses by quantitative reverse transcription polymerase chain reaction (qRT-PCR, performed by Quintiles/Expression Analysis, Durham, NC)89. Standard TaqManTM Assays (Applied Biosystems/ThermoFisher Scientific, Foster City, CA) were used to assess the expression of 93 genes selected based on their selectivity and sensitivity to important hepatic receptors known to be modulated by environmental chemicals; importance in human hepatocyte functionality; and hepatotoxicity. […]
In the case of `Cn1c(-c2ccccc2)cc(-c2ccccc2)[n+]1C`, the AC50 is 13.5 µM (active).
On the same count and under the same terms, under `CC(C)Oc1cccc(NC(=O)c2ccccc2C(F)(F)F)c1` stands 50 µM (active).
The same measure, in the same setting: the result for `OC(c1ccc(Cl)cc1)(c1ccc(Cl)cc1)C(Cl)(Cl)Cl` reads 80.6 µM (active); that for `CCOP(=O)(OCC)Oc1nc(Cl)c(Cl)cc1Cl`, 84.5 µM (active).
On the same count and under the same terms, under `CC(C)N1C(=O)N(c2ccccc2)CSC1=NC(C)(C)C` stands 84.2 µM (active).
As for `CCCCOCN(C(=O)CCl)c1c(CC)cccc1CC`, the result was inactive.
The same measure, in the same setting: under `COCc1cnc(C2=NC(C)(C(C)C)C(=O)N2)c(C(=O)O)c1` (stereo not given) stands “inactive”.
Consider `CCOP(=S)(OCC)Oc1nc(Cl)n(C(C)C)n1`, for which the call was inactive.
In the case of `Clc1nc(Cl)nc(Nc2ccccc2Cl)n1`, the molecule was classed as inactive.
For the molecule `Cc1c(COC(=O)[C@@H]2[C@H](/C=C(\Cl)C(F)(F)F)C2(C)C)cccc1-c1ccccc1`, the molecule was classed as inactive.
With `CC(C)N1C(=O)c2ccccc2NS1(=O)=O`, the molecule was called inactive.
The same measure, in the same setting: under `COP(=S)(OC)SCn1nnc2ccccc2c1=O` stands “inactive”.
Regarding `CC1(C)CON(Cc2ccccc2Cl)C1=O`, the AC50 was 12.8 µM (active).
On to `COCC(C)N(C(=O)CCl)c1c(C)csc1C` (stereo not given), for which the molecule was classed as inactive.
Still for that read-out and setting: under `O=c1n(Cl)c(=O)n(Cl)c(=O)n1Cl` stands “inactive”; under `CCOc1nc(F)cc2nc(S(=O)(=O)Nc3c(Cl)cccc3Cl)nn12`, “inactive”.
As for `CC(C)Nc1nc(Cl)nc(NC(C)C)n1`, the molecule was classed as inactive.
On the same count and under the same terms, the result for `Nc1c(Cl)c(F)nc(OCC(=O)O)c1Cl` reads “inactive”.
With `CCOc1nc(C(Cl)(Cl)Cl)ns1`, the AC50 was 1.14 µM (active).
Regarding `CS(=O)(=O)c1cc(C(F)(F)F)ccc1C(=O)c1cnoc1C1CC1`, the result was inactive.
As to `COc1cc(OC)nc(NC(=O)NS(=O)(=O)c2ncccc2OCC(F)(F)F)n1`, the molecule was classed as inactive.
The same measure, in the same setting: under `CC(C)C1(C)N=C(c2ncccc2C(=O)O)NC1=O` (stereo not given) stands “inactive”.
For `CC1(C)CCC(=Cc2ccc(Cl)cc2)C1(O)Cn1cncn1` (stereo not given), the AC50 was 12.6 µM (active).
The same measure, in the same setting: the result for `CSC(=O)c1c(C(F)F)nc(C(F)(F)F)c(C(=O)SC)c1CC(C)C` reads 11.5 µM (active).
Consider `CCN(CC)c1nc(C)cc(OP(=S)(OC)OC)n1`, for which the molecule was classed as inactive.
Same read-out and setting: under `CS(=O)(=O)c1ccc(C(=O)C2C(=O)CCCC2=O)c([N+](=O)[O-])c1` stands “inactive”.
On to `CCOC(=O)C(C)OC(=O)c1cc(Oc2ccc(C(F)(F)F)cc2Cl)ccc1[N+](=O)[O-]` (stereo not given), for which the AC50 is 12.8 µM (active).
`CC1(C)C(C(=O)OC(C#N)c2cccc(Oc3ccccc3)c2)C1(C)C` (stereo not given): the call was inactive.
The same measure, in the same setting: the result for `COP(=O)(OC)O/C(C)=C/C(=O)N(C)C` reads “inactive”.
Still for that read-out and setting: under `N#Cc1c(Cl)cccc1Cl` stands “inactive”; under `COC(=O)N(C(=O)N1CO[C@@]2(C(=O)OC)Cc3cc(Cl)ccc3C2=N1)c1ccc(OC(F)(F)F)cc1`, “inactive”; under `CC1(C)C(C=C(Cl)Cl)C1C(=O)OC(C#N)c1cccc(Oc2ccccc2)c1` (stereo not given), “inactive”.
Consider `CO/N=C(/C1=NOCCO1)c1ccccc1Oc1ncnc(Oc2ccccc2Cl)c1F`, for which the AC50 was 25.8 µM (active).
Regarding `CCCC(=NOCC)C1=C(O)CC(CC(C)SCC)CC1=O` (stereo not given), the molecule was classed as inactive.
Take `CCNP(=S)(OC)O/C(C)=C/C(=O)OC(C)C` (stereo not given): the AC50 was 12.9 µM (active).
Consider `CCCN(CC)CC1COC2(CCC(C(C)(C)C)CC2)O1` (stereo not given), for which the call was inactive.
`CN/C(=N\[N+](=O)[O-])NCc1cnc(Cl)s1`: the molecule was called inactive.
Same read-out and setting: the result for `CNC(=O)Oc1cccc2ccccc12` reads “inactive”.
As for `COc1cc(Cl)c(OC)cc1Cl`, the outcome was inactive.
Regarding `CCC(C)n1c(=O)[nH]c(C)c(Br)c1=O` (stereo not given), the AC50 was 50 µM (active).
